Most compounds without a hit are left out; they make up all but 13% or so of the library.
G9a inh – qHTS Assay for Inhibitors of Histone Lysine Methyltransferase G9a. G9a H3K9 monomethylation, AlphaScreen, 2 h. Potency, µM (doses to about 102 µM), hits mostly inhibitors. hit rate 8.8% among 350,000; also: nearly all actives have a fitted effect of over 75% in size
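Chemiluminescent proximity detection of H3K9 monomethylation, read after 10 min bead incubation in the dark. Reaction: 20 nM G9a, 500 nM biotin-H3K9 peptide, 20 uM SAM cofactor, 2 h, room temperature, following 15 min enzyme-compound preincubation.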
Sfp PPTase inh – qHTS Assay for Inhibitors of Bacillus subtilis Sfp phosphopantetheinyl transferase (PPTase); Biochemical Sfp PPTase activity, qHTS; Potency, µM, most hits filed as inhibitors; hit rate 3.5% among 310,000; AID 1490, 2009;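 also: the enzyme is Sfp with the accession as filed and its product quenches rhodamine fluorescence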
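After 15 min at room temperature with compound, 15 nM Sfp received 5 uM rhodamine-CoA plus 12.5 uM BHQ-2-ybbR (50 mM Hepes pH 7.6, 10 mM MgCl2). Rate came from the fluorescence difference over 30 min, ex 525/em 598 nm.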
Lamin A splicing – qHTS Assay for Modulators of Lamin A Splicing; hit rate 0.01% among 200,000; Potency, µM (top dose mostly 46.1 µM), hits mostly inhibitors; HeLa LMNA splicing GFP/RFP minigene ratio, 48 h; AID 1487, 2009; active = well fitted inhibition curve with a large enough effect in the signal ratio, with a control signal flat, not every such curve was filed as active; inconclusive = small, poorly fitted or top-dose-only effect, or effect the other way, or a change in a side signal; the % refers to the signal ratio
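S3 HeLa stable clones carrying a lamin A-EGFP splicing minigene plus DsRed2 were seeded at 600 cells/well in Opti-MEM with 2% FBS, pin-dosed and incubated 48 h at 37°C. Acumen cytometry (488 nm) gave the GFP/RFP total-intensity ratio.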
ALDH1A1 inh – qHTS Assay for Inhibitors of Aldehyde Dehydrogenase 1 (ALDH1A1) | Aldehyde dehydrogenase 1A1 (Homo sapiens), P00352 | Purified ALDH1A1, NADH fluorescence, propionaldehyde substrate | Potency, µM (highest dose often 75.3 µM), hits mostly inhibitors | hit rate 7.3% among 220,000; active = well fitted inhibition curve with a large enough effect, not every such curve was filed as active; inconclusive = small, poorly fitted or top-dose-only effect, or another doubt; inactive = no such curve, though single readings can be large or run the other way
Target sequence (P00352 whole entry, looked up): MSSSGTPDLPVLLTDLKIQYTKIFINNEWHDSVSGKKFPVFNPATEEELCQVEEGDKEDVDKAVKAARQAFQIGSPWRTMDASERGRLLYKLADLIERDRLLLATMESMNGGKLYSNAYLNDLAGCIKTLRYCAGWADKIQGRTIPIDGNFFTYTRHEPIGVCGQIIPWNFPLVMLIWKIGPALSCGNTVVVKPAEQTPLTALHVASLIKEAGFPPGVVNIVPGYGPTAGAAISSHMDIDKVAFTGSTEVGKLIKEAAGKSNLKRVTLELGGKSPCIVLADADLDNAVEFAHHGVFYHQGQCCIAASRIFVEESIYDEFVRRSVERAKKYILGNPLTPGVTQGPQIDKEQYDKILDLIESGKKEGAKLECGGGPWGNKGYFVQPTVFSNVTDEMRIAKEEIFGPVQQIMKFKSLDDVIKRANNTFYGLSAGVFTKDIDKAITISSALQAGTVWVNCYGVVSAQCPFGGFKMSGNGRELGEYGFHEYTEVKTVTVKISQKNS
JMJD2E inh – qHTS Assay for Inhibitors of Human Jumonji Domain Containing 2E (JMJD2E); Lysine-specific demethylase 4E (Homo sapiens), B2RXH2; JMJD2E catalytic domain, FDH-coupled NADH fluorescence (FDH is formaldehyde dehydrogenase); Potency, µM (highest dose often 57.1 µM), most hits filed as inhibitors; AID 2147, 2009; hit rate 1.6% among 230,000; active = well fitted inhibition curve with a large enough effect, not every such curve was filed as active; inconclusive = small, poorly fitted or top-dose-only effect, or another doubt; inactive = no such curve, though single readings can be large or run the other way; also: nearly all actives have a fitted effect of over 50% in size
miR-21 act – qHTS Assay for Modulators of miRNAs and/orActivators of miR-21; Potency, µM (highest dose often 38.3 µM), hits mostly activators; 340,000 tested, under 10 active; HeLa miR-21 FLuc reporter, luciferase, 48 h;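 also: miR-21 action dims this reporter so a rising signal means less miR-21 action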
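Luminescence from a firefly luciferase reporter carrying a miR-21 binding site downstream, stably expressed under a CMV promoter in HeLa cells that make miR-21 endogenously, reports miRNA modulation after 48 h compound exposure up to approximately 40uM final.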
Large screens that a line does not name were inactive. Unless noted, calls follow the shape of the dose curve; as a rule, active = well fitted curve in the direction sought with a large enough effect; inconclusive = small, poorly fitted or top-dose-only effect, or another doubt; inactive = no such curve, though single readings can be large; an effect the other way counts as inactive or inconclusive.

O=C(/C(=C/O)N=Nc1ccccc1)c1ccco1	ALDH1A1 inh 14µM
O=C(Nc1cccnc1)Nc1cc(Cl)cc(Cl)c1	G9a inh 79.4µM, Sfp PPTase inh inconclusive, Lamin A splicing inconclusive, ALDH1A1 inh inconclusive, miR-21 act inconclusive
CC/C(=C(/c1ccccc1)c1ccc(OCCN(C)C)cc1)c1ccccc1	G9a inh 22µM, Sfp PPTase inh 50µM (no result: Lamin A splicing, ALDH1A1 inh, JMJD2E inh, miR-21 act)
CCNc1ncc2nc(-c3cccc(C#N)c3)c(=O)n(CCC#N)c2n1	ALDH1A1 inh inconclusive (no result: JMJD2E inh, miR-21 act)
O=C(Nc1nncs1)c1c(F)c(F)c(F)c(F)c1F	ALDH1A1 inh 17.8µM
COc1ccc(C(=O)NC(=S)N2CC(C)OC(C)C2)cc1OC (stereo not drawn)	Sfp PPTase inh inconclusive (no result: G9a inh)
Cc1ccc(NC(=O)Cn2c(C)cc(C)c(C#N)c2=O)cc1	none (no result: Sfp PPTase inh, ALDH1A1 inh, JMJD2E inh)
COc1cccc(/C=N/Nc2nc(Nc3ccccc3)nc(-n3nc(C)cc3C)n2)c1O	Lamin A splicing inconclusive, JMJD2E inh 20µM
CC1=CC(C)(C)Nc2ccc(OC(=O)C(Cc3ccccc3)N3C(=O)c4ccccc4C3=O)cc21 (stereo not drawn)	G9a inh inconclusive, Lamin A splicing inconclusive
Cc1ccc(NC(=O)Cn2ccn(-c3ccccc3)c(=O)c2=O)cc1	none (no result: Sfp PPTase inh, ALDH1A1 inh, JMJD2E inh)
Cc1cccn2c(CN(C)C3CCOC3)c(C(=O)N3CCCCC3)nc12 (stereo not drawn)	none (no result: G9a inh)
COc1ccc(NC(=O)c2cccnc2Nc2ccc(OC)cc2)cc1	G9a inh 50.1µM
O=C(COC(=O)c1ccc([N+](=O)[O-])s1)NC(c1ccccc1)c1ccccc1	Lamin A splicing inconclusive, ALDH1A1 inh 22.4µM
COC(=O)[C@@]1(Cc2ccc(OC)cc2)[C@H]2c3cc(C(=O)N(C)C)n(Cc4cccc5ccccc45)c3C[C@H]2CN1C(=O)c1ccccc1	none (no result: G9a inh, Lamin A splicing, miR-21 act)
COC(=O)C1=C(N)Oc2cc(N(C)C)ccc2C1c1ccccc1OC (stereo not drawn)	G9a inh 32µM, Lamin A splicing inconclusive
CCc1nn2cc(C(=O)c3cc(Cl)ccc3O)cnc2c1-c1ccc(F)cc1	G9a inh 44.7µM, Lamin A splicing inconclusive
COc1ccccc1N1CCN(C(=O)c2cc(-c3ccc4c(c3)OCO4)on2)CC1	Lamin A splicing inconclusive, ALDH1A1 inh inconclusive
Cc1cc(C)c(S(=O)(=O)NCC2CCC(C(=O)NCCc3ccccc3)CC2)c(C)c1 (stereo not drawn)	none (no result: Sfp PPTase inh, ALDH1A1 inh, JMJD2E inh)
Cc1cc(C)cc(OC(C)C(=O)Nc2ccccc2C(=O)NCc2cccnc2)c1 (stereo not drawn)	G9a inh 50.1µM, Sfp PPTase inh 35.5µM (no result: Lamin A splicing, ALDH1A1 inh, JMJD2E inh)
O=c1c2ccccc2nc(-c2ccccc2)n1CCN1CCOCC1	G9a inh inconclusive, ALDH1A1 inh 13µM
OCCNCCOc1ccccc1-c1ccccc1	G9a inh 10µM
Cc1ccc(CSc2nc3cccnc3n2Cc2nc(-c3ccccc3F)oc2C)cc1	G9a inh inconclusive, Lamin A splicing inconclusive (no result: Sfp PPTase inh, ALDH1A1 inh, JMJD2E inh)
CSc1ncc(C(=O)Nc2ccccc2)cn1	none (no result: Lamin A splicing, ALDH1A1 inh, JMJD2E inh)
CCc1ccccc1NC(=O)Cn1nc2c3cc(F)ccc3n(Cc3cccc(C)c3)cc-2c1=O	none (no result: Sfp PPTase inh, Lamin A splicing, ALDH1A1 inh, JMJD2E inh)
C/C(=N\N(c1ccccc1)c1ccccc1)c1ccco1	G9a inh 35µM, ALDH1A1 inh inconclusive
Cc1ccc(S(=O)(=O)Nc2ccc3c(c2)OCCO3)cc1	Lamin A splicing inconclusive
Cc1cc(C)c2sc(N(CCN(C)C)C(=O)CCS(=O)(=O)c3ccccc3)nc2c1	G9a inh 39.8µM (no result: Lamin A splicing, ALDH1A1 inh, JMJD2E inh)
O=S(=O)(O)c1cc(O)c2c(O)c(N=Nc3cc(Cl)ccc3O)c(S(=O)(=O)O)cc2c1	G9a inh 10µM, Sfp PPTase inh inconclusive (no result: Lamin A splicing, ALDH1A1 inh, JMJD2E inh)
CS(=O)(=O)CCSc1ncccc1C(=O)NCc1cccs1	none
CCN(CC)CCOc1ccc(/C(=C(\Cl)c2ccccc2)c2ccccc2)cc1	none (no result: G9a inh, Lamin A splicing, miR-21 act)
CC(NS(=O)(=O)OCC(Cl)(Cl)Cl)c1ccc(Br)cc1 (stereo not drawn)	none (no result: G9a inh, Lamin A splicing, ALDH1A1 inh, JMJD2E inh)
CC1(C)Cc2nc3sc4c(=O)n(CC(N)=O)cnc4c3cc2CO1	ALDH1A1 inh inconclusive, JMJD2E inh inconclusive
COc1ccc(NC(=O)COc2ccc3c(C)cc(=O)oc3c2)cc1S(=O)(=O)N1CCCCC1	G9a inh 11.2µM (no result: Sfp PPTase inh, Lamin A splicing, ALDH1A1 inh, JMJD2E inh, miR-21 act)
O=C(CN1CCc2ccccc21)NCc1ccccc1Cl	G9a inh 70.8µM, ALDH1A1 inh inconclusive

Screening data from PubChem.
